Test results published in PubChem BioAssay AID588722 (National Center for Advancing Translational Sciences (NCATS), 2011).
Calls of active or inactive are those of the source.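 The calls were made as follows: active = potency under 20 µM; inactive = the rest.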

test: High Content Assay for Compounds that inhibit the Assembly of the Perinucleolar Compartment:Cell Migration; conditions: PC3M cell invasion in 3D collagen microchannel, Hoechst imaging
Excerpt: The perinucleolar compartment (PNC) is a non-membrane-bound nuclear subdomain that is associated with but structurally distinct from the nucleolus. The PNC is a heritable trait, in which the number of PNCs per cell in daughter cells often mimics that of their mother cells. The PNC is heterogeneous in shape, is stable through interphase, disassembles during mitosis, and reassembles in early G1. The PNC is concentrated with newly synthesized RNA polymerase III (pol III) RNAs (MRP RNA, RNAse P H1 RNA, hY RNAs[hY1, 2, 5], Alu RNA, and SRP [7SL] RNA) and RNA binding proteins (nucleolin, PTB, CUG-BP, KSRP, Raver1, Raver2, and Rod). […] In collaboration between Sui Huang from Northwestern University and the NCGC, a high content assay was developed and screened. The hits were then tested in follow-up assays. High-content tumor cell migration assays in 3-dimensional extracellular matrices are powerful tools for modeling and understanding the biology of this critical step in the process of metastasis. However, most of the available methods are not amenable to the throughput required by studies of comparative pharmacology or small scale screening. For this reason, we worked with BellBrook Labs(R) to test our compounds in their automated high-content tumor cell invasion assays.[35] A standard screening-sized plate with an array of embedded microchannels was designed and constructed from common thermoplastics. NIH Chemical Genomics Center [NCGC] NIH Molecular Libraries Probe Centers Network [MLPCN] MLPCN Grant: MH082371 Assay Submitter (PI): Sui Huang, Northwestern University, Feinberg School of Medicine, Cell and Molecular Biology, Chicago, Illinois.
PC3M cells were tested for invasion through 3D fibrillar collagen in the Iuvo Single Microchannel Plate, in the presence of varying levels of test compounds. Channels were prefilled with 820 nL of 3-dimensional type I collagen at 1 mg/mL, through the input port. Following gelation, 2,000 PC3M cells were seeded into the output port using growth media (RPMI + 10% FBS with antibiotics) in a volume of 5 microL. Cells were incubated in a 37 masculineC incubator inside a humidified container to control evaporation (Bioassay dish, Corning). Media including test compounds was changed daily for 5 days. At the end of the assay, cells were fixed and stained with Hoechst 33342, then imaged with 4x objective under epifluorescence. Under these conditions, we can reliably identify cells across the 140 microm height range of the microchannel. Test compounds were serially diluted by a factor of 3, to produce 10 concentrations ranging from 50 or 100 microM to 2.5 nM.

Compound	Potency	outcome
Cc1c(NC(=O)COC(=O)c2cc(-c3ccc(-c4ccccc4)cc3)nc3ccccc23)c(=O)n(-c2ccccc2)n1C	0.117 µM (active)	
CCN(CC)C(=O)N1c2ccccc2C=Cc2ccccc21	2.1 µM (active)	
CN1c2ccccc2C(C)(C)C12CC(c1ccc(Cl)c(S(=O)(=O)N3CCCC3)c1)=NO2 (stereo unspecified)	3.2 µM (active)	
COc1ccc(-c2nc(NC(=O)c3n[nH]c(=O)c4ccccc34)sc2C)cc1	3.8 µM (active)	
N=c1c2c(-c3ccccc3)c(-c3ccccc3)n(Cc3ccccc3)c2ncn1CCCO	11.5 µM (active)	
O=C(Nc1cccnc1)c1cccs1	1.6 µM (active)	
COc1ccc(-n2c(SC(C)C(=O)Nc3ncc(Cl)cc3Cl)nc3ccccc32)cc1 (stereo unspecified)		inactive
COC(=O)c1c(-c2ccccc2)csc1NC(=O)c1c(-c2ccccc2)noc1C		inactive
CSc1nnc2c3ccccc3n(CCc3ccccc3)c2n1	4.3 µM (active)	
Cc1oc(-c2ccccc2Cl)nc1CSCC(=O)N1CCCC1	6.2 µM (active)	
CCOC(=O)Cn1c(-c2nonc2NC(=O)c2ccccc2F)nc2ccccc21		inactive
